Experimental findings from PubChem BioAssay AID588342 (National Center for Advancing Translational Sciences (NCATS), 2011) are described below.

Out of some 360,000 compounds screened, about 25,000 (6.9%) were called active. About 9% were inconclusive and are not listed. The call rests on the fitted dose curve; in most records, active means well fitted inhibition curve with a large enough effect; inconclusive means small, poorly fitted or top-dose-only effect; inactive means flat fitted curve, though single readings scatter. Shown is part of a subset that was picked to be rich in actives.
Potency means the concentration at half of the fitted maximal effect.

In the assay the target is Luciferin 4-monooxygenase (Photinus pyralis) (UniProt P08659). Kind of assay: qHTS profiling assay for firefly luciferase inhibitor/activator using purifed enzyme and Km concentrations of substrates (counterscreen for miR-21 project). Further: nearly all actives have a fitted effect of over 55% in size.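 On activity change, negative = inhibition: plate controls were vehicle for no effect and reference inhibitor for full effect.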 As to conditions: purified FLuc, luminescence inhibition; series mostly up to 57.5 µM; activity change, negative = inhibition: at the top concentration. The procedure, abridged: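 Biochemical qHTS of compounds, final roughly 60 µM downward over six points, against 10 nM purified firefly luciferase using Km concentrations of substrates (10 uM D-luciferin, 10 uM ATP) in Tris acetate pH 7.5 buffer; luminescence output.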
Sequence of Luciferin 4-monooxygenase (Photinus pyralis) (P08659 whole entry, looked up): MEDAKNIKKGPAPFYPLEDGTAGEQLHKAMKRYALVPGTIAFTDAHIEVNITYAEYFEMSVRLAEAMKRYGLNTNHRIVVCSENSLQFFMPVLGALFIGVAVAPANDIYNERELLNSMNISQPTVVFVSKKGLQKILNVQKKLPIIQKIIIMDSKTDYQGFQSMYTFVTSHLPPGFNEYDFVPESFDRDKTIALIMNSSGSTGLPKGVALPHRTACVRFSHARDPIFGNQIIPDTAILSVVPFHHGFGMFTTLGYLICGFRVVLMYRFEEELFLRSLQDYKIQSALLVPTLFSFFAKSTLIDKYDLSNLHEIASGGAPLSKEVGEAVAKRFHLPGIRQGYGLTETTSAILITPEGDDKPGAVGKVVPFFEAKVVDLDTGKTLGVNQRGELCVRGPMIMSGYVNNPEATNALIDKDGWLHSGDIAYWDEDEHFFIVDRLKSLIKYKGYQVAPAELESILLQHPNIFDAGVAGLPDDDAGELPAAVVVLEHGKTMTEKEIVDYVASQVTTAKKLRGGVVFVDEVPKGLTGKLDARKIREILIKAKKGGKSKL
For `CCn1cc(C(=O)NCc2ccccc2)c(=O)c2cc(S(=O)(=O)N3CCCCC3)ccc21`, the “activity change, negative = inhibition” value is -1.44% (inactive).

With `CC(C)c1ccc(/C=C/C(=O)NNC(=O)c2cccnc2)cc1`, the Potency was 12 µM (active). With `Cc1ccc(-c2nnc(SCC(=O)NCc3ccccc3)nc2-c2ccc(C)cc2)cc1`, the “activity change, negative = inhibition” value was -9.65% (inactive). With `Cn1cc([N+](=O)[O-])c(C(=O)Nc2ccc3c(c2)OCCO3)n1`, the Potency was 16.9 µM (active).

In the case of `O=C(Nc1ccc(O)c(-c2nc3ccccc3o2)c1)c1ccc(-c2cccc(Cl)c2)o1`, the “activity change, negative = inhibition” value is 3.47% (inactive).

On to `O=C(Nc1cccc(-c2nc3ccccc3o2)c1)c1cccc(Br)c1`, for which the “activity change, negative = inhibition” value was -18.3% (inactive).

Take `O=C(Nc1ccc(Cl)cc1)Nc1ccc(Oc2cccnc2)nc1`: the “activity change, negative = inhibition” value was -28.9% (inactive). Turning to `Cc1ccccc1OCC(=O)Nc1ccc2c(c1)ncn2C`, the Potency was 21.3 µM (active).

Take `Cc1ccc(Cl)cc1NC(=O)/C(C#N)=C\c1cn(Cc2ccc(F)cc2)c2ccccc12`: the “activity change, negative = inhibition” value is 0.524% (inactive). Consider `COC(=O)c1cc(=O)n(-c2c(Cl)cc(C(F)(F)F)cc2Cl)[nH]1`, for which the “activity change, negative = inhibition” value is -0.736% (inactive). In the case of `CCOC(=O)c1[nH]c(C)c(CCC(=O)N2CCN(c3ccccc3)CC2)c1C`, the “activity change, negative = inhibition” value is -3.07% (inactive). Consider `Cc1nc2ccn(Cc3cccnc3)c(=O)c2cc1C(=O)N1CCN(c2ccccc2F)CC1`, for which the “activity change, negative = inhibition” value was -2.88% (inactive). For `CCc1nc2nc(C)cc(Nc3ccc(F)c(Cl)c3)n2n1`, the “activity change, negative = inhibition” value is 7.42% (inactive). On the same count and under the same terms, next, `O=C(Nc1ccc(OC(F)(F)F)cc1)C1CCCN(S(=O)(=O)c2ccc(Br)s2)C1` (stereo unspecified): 1.48% (inactive); `COc1ccc(CN(C)Cc2nc3cc(OC)c(OC)cc3c(=O)[nH]2)c(OC)c1`: 0.629% (inactive). Take `COc1ccc(C(=O)OCC(=O)N2CC(=O)Nc3ccccc32)cc1Br`: the “activity change, negative = inhibition” value is -0.738% (inactive).

For `Cc1cc(C)cc(OCC(=O)Nc2c(C(=O)c3ccccc3)oc3ccccc23)c1`, the “activity change, negative = inhibition” value was 2.57% (inactive). Regarding `O=C(c1cc2cc(Br)cc(Br)c2oc1=O)N1CCOCC1`, the “activity change, negative = inhibition” value is 0.0137% (inactive). Regarding `CC(=O)C1=C(C)NC(=O)NC1c1ccc2c(c1)OCO2` (stereo unspecified), the “activity change, negative = inhibition” value was 4.8% (inactive). The same measure, in the same setting: next, `Cc1c(Cl)cccc1NC(=O)CCS(=O)(=O)c1ccc2c(c1)oc(=O)n2C`: -5.67% (inactive); `COc1ccc(OCc2ccc(-c3nc(C#N)c(N4CCN(c5ccccc5)CC4)o3)o2)cc1`: -2.48% (inactive). With `O=C(NCc1ccco1)c1nn2cccnc2c1Cl`, the “activity change, negative = inhibition” value is -9.49% (inactive). In the case of `COc1ccc(S(=O)(=O)c2c(Nc3cccc(Cl)c3)sc(C(=O)c3ccccc3)c2N)cc1`, the “activity change, negative = inhibition” value was 0.0899% (inactive). Turning to `CC(C)(C)c1ccc(S(=O)(=O)N2CCN(C(=O)c3cc(-c4ccc(Br)cc4)n[nH]3)CC2)cc1`, the “activity change, negative = inhibition” value is 0.458% (inactive). Turning to `Brc1ccccc1C1N=C(c2ccccc2)NO1` (stereo unspecified), the Potency is 19 µM (active). On to `O=C(Nc1ccccc1)N1CCN(C2c3ccccc3-c3ccccc32)CC1`, for which the “activity change, negative = inhibition” value was 6.12% (inactive).

With `COc1cc2c(cc1OC)CN(C(C)C(=O)Nc1cccc(S(=O)(=O)N3CCOCC3)c1)CC2` (stereo unspecified), the “activity change, negative = inhibition” value is 5.89% (inactive). For the compound `O=C(CN1C(=O)S/C(=C\c2ccccc2F)C1=O)NCCCn1ccnc1`, the “activity change, negative = inhibition” value is -17.9% (inactive). As to `COC(=O)c1c(NC(=O)C(C)Oc2ccc(Cl)c(C)c2)sc(C)c1C` (stereo unspecified), the “activity change, negative = inhibition” value was 5.37% (inactive). As to `Cc1ccccc1CNC(=O)C(=O)NCC(c1cccs1)S(=O)(=O)c1cccs1` (stereo unspecified), the “activity change, negative = inhibition” value is -9.18% (inactive). On the same count and under the same terms, for `COc1cc([N+](=O)[O-])ccc1NC(=O)CN1CCCC1` the value was -1.25% (inactive). Turning to `Cc1ccc(C)c(N2CCN(C(=O)CN3C(=O)COc4ccc(S(=O)(=O)N5CCCCCC5)cc43)CC2)c1`, the “activity change, negative = inhibition” value was -11.7% (inactive). In the case of `CC1CCN(C(=O)c2ccc(CSc3ccc(Cl)cc3)cc2)CC1`, the “activity change, negative = inhibition” value is -1.34% (inactive).

With `O=C(Nc1ccccc1Cl)N1CCC(CN2CCCCC2)CC1`, the “activity change, negative = inhibition” value is -3.25% (inactive). The same measure, in the same setting: for `CC1(C)CC(=O)C=C(c2ccc3ncccc3c2)C1` the value was -12.7% (inactive). For `C=CCC(NC(=O)Cc1ccccc1)C(=O)NCCC` (stereo unspecified), the “activity change, negative = inhibition” value was -1.36% (inactive).

Take `CCc1ccccc1NC(=O)CSc1nc(C)c(C(=O)Nc2ccccc2)c(-c2ccc(Cl)cc2)c1C#N`: the “activity change, negative = inhibition” value was -0.825% (inactive). On to `CCOc1cccc2c1OC1(CCCCC1)N1N=C(c3cccnc3)CC21` (stereo unspecified), for which the Potency was 19 µM (active).

As to `CN(C)c1ccc(S(=O)(=O)NCC(=O)NCC2CCCCC2)cc1[N+](=O)[O-]`, the “activity change, negative = inhibition” value is -1.38% (inactive). For the compound `CCCCOc1ccc(-c2nnc(-c3ccco3)o2)cc1`, the Potency was 2.39 µM (active). For `CCCC[C@]12Cc3cc(OC)c(OC)cc3C(O1)C1=C(CC3(CCCCC3)OC1=O)O2`, the activity change, negative = inhibition was -0.0926% [at 11.5 µM] (inactive). As for `CCC(=O)N1c2ccc(S(=O)(=O)CCC(=O)N3CCN(c4ccccc4)CC3)cc2CC1C` (stereo unspecified), the “activity change, negative = inhibition” value is 0.169% (inactive). On to `CSCCC(C(=O)NC1=NCCS1)N1C(=O)c2ccccc2C1=O` (stereo unspecified), for which the “activity change, negative = inhibition” value was 2.14% (inactive). On to `COC(=O)c1ccc(NC(=O)c2ccccc2NS(=O)(=O)c2ccccc2)cc1`, for which the Potency is 16.9 µM (active). Consider `COc1ccc(-c2csc(NC3OC(=O)c4ccccc43)n2)cc1` (stereo unspecified), for which the Potency is 6.75 µM (active). In the case of `COc1ccccc1N1CCN(C(=O)C(=O)N/N=C/c2ccccc2F)CC1`, the “activity change, negative = inhibition” value is 4.07% (inactive). On the same count and under the same terms, for `CSc1ccc(C#N)cc1NC(=O)c1ccc(Cl)cc1` the value was 4.33% (inactive); for `CNC(=O)c1csc(-c2ccccc2)n1`, -4.97% (inactive). With `CCn1c(COc2cccc(OC)c2)nnc1SCC(=O)N1CCOCC1`, the “activity change, negative = inhibition” value was 6.62% (inactive). `CCc1ccc(-c2cc3c(=O)n(CC(=O)NCCCN4CCN(Cc5ccccc5)CC4)nc(C)n3n2)cc1`: the Potency was 8.49 µM (active). Regarding `CCCN(CC(=O)Nc1ccccc1C)C(=O)c1ccc2[nH]c3c(c2c1)CC(C)CC3` (stereo unspecified), the “activity change, negative = inhibition” value was -4.18% (inactive).
